Results: PubChem BioAssay (NCATS)
Where “and” joins values, the source holds several entries; their conditions need not be identical. Equal entries are not always repeated. Results filed as inconclusive are left out. Calls of active or inactive are those of the source. Unless noted, the call rests on the fitted dose curve; in most records, active means well fitted curve in the direction sought with a large enough effect; inconclusive means small, poorly fitted or top-dose-only effect, or another doubt; inactive means no such curve, though single readings can be large; an effect the other way counts as inactive or inconclusive.

Assays:
[1] = Cell Viability - BJ (AID 421; calls by dose curve;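 further: potency means the concentration at half of the fitted maximal effect; cells exposed to compound for 40 hours at 37 °C before readout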); conditions: BJ fibroblast viability, qHTS
Summary of the method: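 Cytotoxicity in human BJ foreskin fibroblasts is scored as loss of cellular ATP after a 40-hour exposure, measured by luciferase luminescence. Controls are DMSO and 100 uM tamoxifen.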

[2] = Cell Viability - Jurkat (AID 426;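 active means dose-dependent loss of cell ATP signal giving a full or clear fitted curve, ranked by lower potency value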;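 further: potency means the concentration at half of the fitted maximal effect; cells exposed to compound for 40 hours at 37 °C before ATP read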); conditions: qHTS
Summary of the method: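 Seed 5000 Jurkat E6-1 cells/well; add compound; incubate 40 hr at 37 °C; add CellTiter-Glo; wait 20 min at room temperature; read luminescence. Fit concentration-response with Hill equation for AC50.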

[3] = Cell Viability - Hek293 (AID 427;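 active means compounds whose dose-response curve shows a full or clear partial loss of cell viability, called from curve shape rather than a numeric limit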;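 further: potency means the concentration at half of the fitted maximal effect; cells exposed to compound for 40 hours at 37 °C before reading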); conditions: qHTS
Summary of the method: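 qHTS, human embryonic kidney (adenovirus-transformed) cells; 40 hr cpd, 37 °C; CellTiter-Glo ATP luminescence. Norm: DMSO = 0, 100 uM tamoxifen = 100% inhibition. Hill-fit AC50.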

[4] = Cell Viability - HepG2 (AID 433; calls by dose curve;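 further: potency means the concentration at half of the fitted maximal effect; potency for ATP loss meaning cytotoxicity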); conditions: qHTS
Summary of the method: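 Cytotoxicity is scored as loss of intracellular ATP in HepG2 cells exposed to compounds for 40 h. Concentration-response curves, normalized to DMSO and 100 uM tamoxifen, give AC50 values.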

[5] = Cell Viability - MRC5 (AID 434; calls by dose curve;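 further: potency means the concentration at half of the fitted maximal effect; cells exposed to compound for 40 hours at 37 °C; potency reflects cytotoxicity seen as loss of intracellular ATP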); conditions: MRC5 lung fibroblast viability, qHTS
Summary of the method: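 qHTS cytotoxicity in human lung fibroblast MRC5 cells; 40 hr treatment, 37 °C; cellular ATP by luciferase luminescence; DMSO = 0%, 100 uM tamoxifen = 100% inhibition; Hill-fit AC50.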

[6] = Cell Viability - Mesenchymal (AID 546); conditions: mesenchymal cells viability, qHTS; series mostly up to 91.7 µM;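 further: cells exposed to compound for 40 hours before reading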
Summary of the method: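 AC50 values reflect the drop in intracellular ATP in a human kidney mesenchymal line derived from normal glomeruli. Treatment lasts 40 hr at 37 °C in complete medium, and the signal comes from CellTiter-Glo luminescence.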

[7] = Cellular Toxicity (caspase-3) HepG2 (AID 654); conditions: HepG2 caspase-3 activation, luminescence, 0% = DMSO only, 100% = tamoxifen; series mostly up to 92.2 µM;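 further: cells exposed to compound for 16 hours before reading; 0% = DMSO alone and 100% = caspase signal from 100 µM tamoxifen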
Summary of the method: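 qHTS, HepG2, 1500 cells/well, complete medium; cpd 16 h 37 °C; Caspase-Glo 3/7, 20 min RT; lum. Norm: DMSO vs 100 uM tamoxifen; AC50 Hill fit.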

[8] = Cellular Toxicity (caspase-3) HUV-EC-C (AID 656); conditions: HUV-EC-C cells, caspase-3 activation (apoptosis), vehicle = 0, 100 µM tamoxifen = 100%; series mostly up to 92.2 µM;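 further: cells exposed to compound for 16 h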
Summary of the method: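 Read-out: luminescence proportional to caspase 3/7 activity, measured 20 min after adding Caspase-Glo 3/7 reagent. Cells (HUV-EC-C) had received compound for 16 hr at 37°C. Increases relative to DMSO and 100 uM tamoxifen gave concentration-response AC50 values.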

[9] = Cellular Toxicity (caspase-3) BJ (AID 658); conditions: BJ fibroblasts, luminescence, normalized: DMSO 0%, staurosporine 100%; series mostly up to 91.7 µM;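 further: cells exposed to compound for 16 hours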
Summary of the method: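 Readout: Caspase-Glo 3/7 luminescence increase in BJ cells after 16 hr treatment at 37 °C. Staurosporine and tamoxifen served as positive controls; AC50 values came from Hill modelling of data normalized to DMSO and 10 uM staurosporine.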

[10] = Cellular Toxicity (caspase-3) MRC-5 (AID 659); conditions: MRC-5 cells, luminescence, normalized: DMSO 0%, 10 µM staurosporine 100%; series mostly up to 91.7 µM;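 further: cells exposed to compound for 16 h at 37 °C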
Summary of the method: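 Concentration-dependent caspase 3/7 activation is measured in human normal lung fibroblasts (MRC-5) following 16-hour treatment. AC50 values come from standard Hill-equation modeling of luminescence normalized to DMSO and 10 uM staurosporine.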

[11] = Cellular Toxicity (caspase-3) SK-N-SH (AID 661); conditions: SK-N-SH caspase-3 activation, qHTS; series mostly up to 91.7 µM;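 further: cells exposed to compound for 16 hours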
Summary of the method: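 Caspase 3/7 activation is measured as a luminescence increase from aminoluciferin released by substrate cleavage in SK-N-SH cells after 16 hr compound treatment; values are AC50 from concentration-response curves.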

[12] = Cellular Toxicity (caspase-3) Hek293 (AID 664); conditions: HEK293 caspase-3 activation, DMSO = 0%, 100 µM tamoxifen = 100%; at 92.2 µM (top of the series);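 further: cells exposed to compound for 16 h at 37 °C before readout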
Summary of the method: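 Activation of caspase-3/7 is measured as increased luminescence from cleaved peptide-aminoluciferin substrate in HEK293 cells treated 16 hours at 37 °C. AC50 values come from Hill-equation fits of concentration-response data.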

[13] = MultiTox-Fluor Cytotoxicity Assay - LYMP1-001 - Dead Cells (AID 946); conditions: LYMP1-001 lymphoblastoid cells, dead-cell protease fluorescence; series mostly up to 92.2 µM;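 further: cells exposed to compound for 16 h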
Summary of the method: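 Seed 2500 LYMP1-001 cells/well, incubate 5 hr at 37 C; add compound, 16 hr at 37 C; add MultiTox-Fluor reagent, 60 min RT; read dead-cell fluorescence Ex/Em=485/520. Normalize to DMSO and 15 uM tetraoctylammonium bromide.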

[14] = Cell Viability - LYMP1-002 - Assay at 16 hr (AID 948); conditions: LYMP1-002 lymphoblastoid cell viability; series mostly up to 92.2 µM;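 further: 0% = DMSO alone and full effect = 92 µM tetraoctylammonium bromide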
Summary of the method: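 Acute cytotoxicity is scored as a concentration-dependent fall in intracellular ATP in a human lymphoblastoid line (LYMP1-002) after 16 hr compound exposure at 37 C, measured by luciferase luminescence.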

[15] = MultiTox-Fluor Cytotoxicity Assay - LYMP1-002 - Live Cells (AID 955); conditions: LYMP1-002 lymphoblastoid live-cell protease fluorescence viability; series mostly up to 46.1 µM;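 further: cells exposed to compound for 16 hours; on the % scale 0 is the no-effect control and ±100 the full control effect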
Summary of the method: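 Cytotoxicity in the human lymphoblastoid line LYMP1-002 is measured as loss of live-cell protease activity after 16 h treatment in complete culture medium. AC50 is derived from Hill-equation fits of qHTS concentration-response data.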

[16] = MultiTox-Fluor Cytotoxicity Assay - LYMP1-003 - Dead Cells (AID 961); conditions: LYMP1-003 lymphoblastoid cells, dead-cell protease fluorescence; series mostly up to 92.2 µM;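 further: cells exposed to compound for 16 h at 37 °C; nearly all actives have a fitted effect of over 70% in size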
Summary of the method: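 LYMP1-003 lymphoblastoid, 2500 cells/well, 5 hr settle then 16 hr cpd at 37 C; MultiTox-Fluor reagent 60 min RT; Ex/Em 485/520 dead-cell signal; norm. DMSO = 0%, 15 uM tetraoctylammonium bromide = 100%; Hill AC50.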

[17] = Cell Viability - LYMP2-016 (AID 984); conditions: LYMP2-016 lymphoblastoid cell viability, qHTS; series mostly up to 92.2 µM;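 further: cells exposed to compound for 24 hours at 37 °C; on the % scale 0 is the no-effect control and ±100 the full control effect; nearly all actives have a fitted effect of over 55% in size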
Summary of the method: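 Acute toxicity in a Coriell human lymphoblastoid line is scored as loss of intracellular ATP over 24 h of treatment in complete medium. CellTiter-Glo signal is fitted across concentrations with the Hill equation to give AC50.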

[18] = Cell Viability - LYMP2-026 (AID 989); conditions: LYMP2-026 lymphoblastoid cell viability, qHTS; series mostly up to 92.2 µM;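 further: cells exposed to compound for 24 h at 37 °C; on the % scale 0 is the no-effect control and ±100 the full control effect; nearly all actives have a fitted effect of over 50% in size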
Summary of the method: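 Concentration-dependent loss of intracellular ATP in human lymphoblastoid cells after 24 hr at 37 C, quantified by luciferase luminescence. AC50 derived from standard Hill equation.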

[19] = qHTS Assay for Identification of Small Molecule Inducers of Hypoxia Response (AID 2120; active means well fitted curve in the direction sought with a large enough effect in the signal ratio, with a control signal flat, not every such curve was filed as active; the % refers to the signal ratio; further: 0% is about no effect); conditions: hypoxia response reporter cells, beta-lactamase ratio readout; series mostly up to 104 µM
Summary of the method: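 Induction of beta-lactamase reporter activity was measured in CellSensor HRE-bla ME-180 cells after 17 h compound treatment at 37 degrees C, using CCF4 substrate and the 460nm/530nm emission ratio to derive AC50 values.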

[20] = target: Peroxisome proliferator-activated receptor alpha (Homo sapiens) (UniProt Q07869); assay: qHTS assay for small molecule agonists of the peroxisome proliferator-activated receptor alpha (PPARalpha) signaling pathway (AID 651778); conditions: PathHunter PPARalpha complementation, chemiluminescence, 6 h; active compounds read high; further: % of control where 0% means no effect
Summary of the method: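 Chemiluminescence from complemented enzyme reported PPARalpha activation in cells after 6 hr of compound treatment at 37 C. The detection reagent was incubated for 60 min at room temperature, and compounds were scored as agonists.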

Sequence of Peroxisome proliferator-activated receptor alpha (Homo sapiens) (Q07869 whole entry, looked up): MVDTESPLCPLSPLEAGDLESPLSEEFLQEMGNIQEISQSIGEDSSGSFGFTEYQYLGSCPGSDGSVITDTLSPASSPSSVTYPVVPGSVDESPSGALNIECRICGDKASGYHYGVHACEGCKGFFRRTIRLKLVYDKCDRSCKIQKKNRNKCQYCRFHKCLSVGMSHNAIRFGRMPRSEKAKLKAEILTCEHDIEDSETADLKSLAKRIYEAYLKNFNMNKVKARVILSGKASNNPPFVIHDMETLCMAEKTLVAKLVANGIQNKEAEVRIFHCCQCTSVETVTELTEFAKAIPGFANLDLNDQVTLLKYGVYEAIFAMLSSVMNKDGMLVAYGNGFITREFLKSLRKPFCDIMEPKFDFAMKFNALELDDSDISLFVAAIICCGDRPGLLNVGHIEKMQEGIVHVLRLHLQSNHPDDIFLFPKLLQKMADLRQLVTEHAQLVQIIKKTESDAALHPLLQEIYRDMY

CNC(=O)O/N=C/C(C)(C)S(C)=O (stereo not given)
inactive: Potency [1] > 92 µM | Potency [2] > 92 µM | Potency [3] > 92 µM | Potency [4] > 92 µM | Potency [5] > 92 µM | Potency [6] | outcome [7] | outcome [8] | outcome [9] | outcome [10] | Potency [11] | caspase-3 activation [12] -2.67% | outcome [13] | outcome [14] | outcome [15] | Potency [16] | Potency [17] | Potency [18] | Potency [19] | max response [20] -3.1% and 0.659%

Cc1ccc([N+](=O)[O-])cc1
inactive: Potency [1] > 92 µM | Potency [2] > 92 µM | Potency [3] > 92 µM | Potency [4] > 92 µM | Potency [5] > 92 µM | Potency [6] | outcome [7] | outcome [8] | outcome [9] | outcome [10] | Potency [11] | caspase-3 activation [12] -0.449% | outcome [13] | outcome [14] | outcome [15] | Potency [16] | Potency [17] | Potency [18] | Potency [19] | max response [20] -0.114%

O=C(Cl)c1ccccc1F
inactive: Potency [1] > 92 µM | Potency [2] > 92 µM | Potency [3] > 92 µM | Potency [4] > 92 µM | Potency [5] > 92 µM | Potency [6] | outcome [7] | outcome [8] | outcome [9] | outcome [10] | Potency [11] | caspase-3 activation [12] 1.06% | outcome [13] | outcome [14] | outcome [15] | Potency [16] | Potency [17] | Potency [18] | Potency [19] | max response [20] -1.25%

CCOC(=O)CC(SP(=O)(OC)OC)C(=O)OCC (stereo not given)
inactive: Potency [1] > 92 µM | Potency [2] > 92 µM | Potency [3] > 92 µM | Potency [4] > 92 µM | Potency [5] > 92 µM | Potency [6] | outcome [7] | outcome [8] | outcome [9] | outcome [10] | Potency [11] | caspase-3 activation [12] 1.27% | outcome [13] | outcome [14] | outcome [15] | Potency [16] | Potency [17] | Potency [18] | Potency [19] | max response [20] -2.03% and -3.38%

C=C(Cl)CSC(=S)N(CC)CC
inactive: Potency [1] > 92 µM | Potency [2] > 92 µM | Potency [3] > 92 µM | Potency [4] > 92 µM | Potency [5] > 92 µM | Potency [6] | outcome [7] | outcome [8] | outcome [9] | outcome [10] | Potency [11] | caspase-3 activation [12] 0.963% | outcome [13] | outcome [14] | outcome [15] | Potency [16] | Potency [17] | Potency [18] | Potency [19] | max response [20] 11.5%

O=NN1CCCCC1
inactive: Potency [1] > 92 µM | Potency [2] > 92 µM | Potency [3] > 92 µM | Potency [4] > 92 µM | Potency [5] > 92 µM | Potency [6] | outcome [7] | outcome [8] | outcome [9] | outcome [10] | Potency [11] | caspase-3 activation [12] -0.0969% | outcome [13] | outcome [14] | outcome [15] | Potency [16] | Potency [17] | Potency [18] | Potency [19] | max response [20] -3.04%

Oc1ccc(Cl)c(Cl)c1
inactive: Potency [1] > 92 µM | Potency [2] > 92 µM | Potency [3] > 92 µM | Potency [4] > 92 µM | Potency [5] > 92 µM | Potency [6] | outcome [7] | outcome [8] | outcome [9] | outcome [10] | Potency [11] | caspase-3 activation [12] 0.945% | outcome [13] | outcome [14] | outcome [15] | Potency [16] | Potency [17] | Potency [18] | Potency [19] | max response [20] -3.58%
